In ChEMBL document CHEMBL3433997, “St. Jude Leishmania screening dataset” (2016):

What was measured:
Format in all cases: functional
[1] = biological target: Solute carrier family 2, facilitated glucose transporter member 1 (Homo sapiens) (UniProt P11166); experiment: ST_JUDE_LEISH: Cytotoxicity at 2uM final concentration against transgenic Leishmania Mexicana promastigotes LmGLUT1 that are glucose transport deficient and complemented with the human glucose transporter GLUT1. Activity is measured by DNA content using SYBR green in vitro
Sequence of Solute carrier family 2, facilitated glucose transporter member 1 (Homo sapiens) (P11166 whole entry): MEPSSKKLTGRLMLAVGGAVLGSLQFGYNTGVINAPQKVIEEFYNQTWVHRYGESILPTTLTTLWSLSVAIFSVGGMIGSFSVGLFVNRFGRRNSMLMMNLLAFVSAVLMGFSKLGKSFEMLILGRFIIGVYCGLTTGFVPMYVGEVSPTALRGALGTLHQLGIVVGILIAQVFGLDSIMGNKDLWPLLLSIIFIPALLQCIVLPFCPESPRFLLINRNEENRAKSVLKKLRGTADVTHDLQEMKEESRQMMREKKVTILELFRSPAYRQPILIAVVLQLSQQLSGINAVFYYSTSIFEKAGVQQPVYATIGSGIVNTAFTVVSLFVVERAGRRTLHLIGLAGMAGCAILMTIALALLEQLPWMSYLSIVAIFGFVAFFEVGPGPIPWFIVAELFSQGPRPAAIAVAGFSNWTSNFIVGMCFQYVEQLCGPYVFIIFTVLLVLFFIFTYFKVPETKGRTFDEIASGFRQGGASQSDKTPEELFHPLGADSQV

[2] = biological target: Hexose transporter 1 (Plasmodium falciparum) (UniProt O97467); experiment: ST_JUDE_LEISH: Cytotoxicity at 2uM final concentration against transgenic Leishmania Mexicana promastigotes LmPfHT that are glucose transport deficient and complemented with the Plasmodium falciparum hexose transporter. Activity is measured by DNA content using SYBR green in vitro
[3] = biological target: Glucose transporter (Leishmania mexicana) (UniProt O61059); experiment: ST_JUDE_LEISH: Cytotoxicity at 2uM final concentration against transgenic Leishmania Mexicana promastigotes LmGT2 that are glucose transport deficient and complemented with the L. Mexicana glucose transporter 2. Activity is measured by DNA content using SYBR green in vitro

Row | SMILES | inhibition [1] | inhibition [2] | inhibition [3]
1 | COc1ccc(Oc2ccccc2CNCC2CCN(CC3CCCCC3)CC2)cc1 | 6.31% | -1.98% | 2.13%
2 | Cc1cc(=O)c(-c2ccc(Oc3ccc(OC(F)(F)F)cc3)cc2)c(C)[nH]1 | -0.98% | -0.47% | -1.38%
3 | CC(=O)Nc1ccc(OCCCN(Cc2ccccc2OC(F)(F)F)c2ccc(C(F)(F)F)c(C#N)c2)c(Cl)c1 | 2.37% | -1.13% | 1.86%
4 | COc1ccc(CCNC(C)Cc2ccc(C(=O)Nc3ccc(CC(C)NCCc4cccc(Cl)c4)cc3)cc2)cc1 (stereo not drawn) | 3.92% | 13% | 0.32%
5 | Cc1cc(C)cc(CC(=O)N2CCC(n3c(C)nc4ccc(C)cc43)CC2)c1 | 2.35% | 1.45% | 1.51%
6 | CCn1ccc2c3c(N)nc(N)nc3ccc21 | 1.21% | 2.13% | -1.34%
7 | O=C(Nc1cccc(CN2CCCN(Cc3ccsc3)CC2)c1)c1ccc(-c2ccccc2)cc1 | 2.55% | 3.01% | 1.6%
8 | Cc1[nH]c(/C=C2\C(=O)Nc3ccc(S(=O)(=O)Cc4c(Cl)cccc4Cl)cc32)c(C)c1C(=O)N1CCC[C@@H]1CN1CCCC1 | 1% | 0.58% | 2.26%
9 | O=C(Nc1ccccc1)c1ccc(N2CCC(COc3cccc(C(F)(F)F)c3)CC2)nc1 | 1.05% | 1.65% | 1.07%
10 | CCN(CCCN1CCCCC1)c1nc(C)cc(Nc2ccc(Cl)cc2)n1 | 0.5% | -0.38% | 1.1%
11 | COc1ccc(-c2cc(Nc3nc(-c4cccc(Cl)c4)nc4ccccc34)ccn2)cc1 | 1.11% | 0.61% | -0.05%
12 | CN(C)C(CNC(=O)c1cc(-c2ccncc2)c(-c2ccc(NC(=O)Nc3cccc(F)c3)cc2)o1)c1ccccc1 (stereo not drawn) | 0.98% | 0.71% | 0.6%
13 | c1ccc(CNc2cc(-c3ccccn3)nc(-c3ccccn3)n2)cc1 | 24.5% | 4.72% | 8.35%
14 | Cc1cc(=NN=Cc2ccccc2)c2cc(F)ccc2[nH]1 | 4.17% | 0.79% | 6.79%
15 | COc1ccc(CNC(=O)c2cnc3cc(-c4c(C)noc4C)ccc3c2Nc2ccccc2C(C)(C)C)cc1 | 3.17% | 4.17% | 1.52%
16 | O=C(N[C@H]1CCN(Cc2ccc(OCCN3CCNCC3)c3ccccc23)C1)c1ccc(Cl)c(Cl)c1 | 1.1% | 4.37% | 2.91%

Row | SMILES | inhibition [1] | inhibition [2] | inhibition [3]
17 | COc1cccc2cc(C(=O)N[C@@H](CC(C)C)C(=O)N[C@H](/C=N/NC(=O)N3CCN(C)CC3)CCc3ccccc3)oc12 | 9.32% | 11.9% | 8.39%
18 | O=C(Nc1ccc(Oc2ccccc2)cc1)N[C@@H](Cc1ccc(O)cc1)C(=O)NC1CCN(Cc2ccc(O)c([N+](=O)[O-])c2)C1 (stereo partly drawn) | 2.19% | 1.19% | 0.33%
19 | CCN1CCC(N(Cc2ccc(-c3ccc(C(F)(F)F)cc3)o2)C(=O)Cn2c(CCc3cccc(F)c3F)nc(=O)c3ccccc32)CC1 | 11.3% | 10.6% | 11.7%
20 | CC(=O)c1ccc(NC(=O)Nc2ccc3nccc(N4CCN(C)CC4)c3c2)cc1 | 1.22% | 1.77% | 1.46%
21 | FC(F)(F)c1ccc2[nH]c(-c3cccc(-c4cccc(CNCCc5ccncc5)c4)c3)nc2c1 | 4.96% | 4.69% | 5.06%
22 | CN1CCN(CC(=O)Nc2ccc(-c3ccc(-c4nc5cc(C(F)(F)F)ccc5[nH]4)cc3)cc2)CC1 | 2.58% | 0.64% | 1.55%
23 | OC(CNCCCCCCNCC(O)c1ccc(Cl)c(Cl)c1)c1ccc(Cl)c(Cl)c1 (stereo not drawn) | 3.81% | 4.69% | 3.55%
24 | CN1CC[C@@H](Oc2cc(NC(=O)Nc3ccccc3Br)ccc2Cl)C1 | 4.94% | 3.71% | 2.59%
25 | COc1ccc(-c2cccc(NC(=O)c3ccc(F)cc3)c2)cc1CN1CCCN(C)CC1 | 11.2% | 9.38% | 7.43%
26 | O=C(/C=C/c1ccc(Cl)c(Cl)c1)NCCCCCN1CCC(NC(=O)Nc2ccccc2Cl)CC1 | 0.63% | 0.55% | 0.27%
27 | Cc1ccccc1CN1CCCN(Cc2ccc(C(=O)Nc3ccc(Cl)cc3)cc2)CC1 | 7.5% | 6.18% | 6.4%
28 | O=c1ccc2ccc(F)c3c2n1CC3CN1CCC(NCc2cccc(-c3cccs3)c2)CC1 (stereo not drawn) | 6.55% | 8.34% | -6.19%
29 | N#Cc1cccc(NC(=O)Nc2ccc(CC(=O)N3CCc4cc(Cl)c(N5CCN(C/C=C/c6ccccc6)CC5)cc43)cc2)c1 | 2.33% | 4.39% | 2.7%
30 | Cc1ccc(Cl)c2sc(N3CCN(C(=O)c4ccc([N+](=O)[O-])o4)CC3)nc12 | 62.4% | 54.6% | 27.6%
31 | CCCCNCc1ccc(-c2nc(CN(C(=O)Nc3cc([N+](=O)[O-])ccc3F)C3Cc4ccccc4C3)cs2)cc1 | 6.86% | 8.03% | 4.78%
